# PubChem BioAssay AID686971 (National Center for Advancing Translational Sciences (NCATS), 2013)
# Among all 360,000 compounds or so, about 7,500 (2.1%) were called active. Where a call stands in place of a potency, no number is given. Inconclusive results (about 8%) are left out. The sample holds actives, similar compounds and a random draw of the others, so the mix is not that of the screen. The call rests on the fitted dose curve; in most records, active means well fitted cell-killing curve with a large enough effect; inconclusive means small, poorly fitted or top-dose-only effect, or effect the other way, or another doubt; inactive means no such curve, though single readings can be large or run the other way.
# Test: qHTS for induction of synthetic lethality in tumor cells producing 2HG: qHTS for the HT-1080-IDH1KD cell line
# Settings: HT-1080 IDH1 knockdown viability, ATP luminescence, 48 h; series mostly up to 46.1 µM
# Excerpt: Unbiased genomic sequencing for 22 glioma genomes found recurrent mutation of IDH1 on chromosome 2q33, a gene encoding the cytosolic isoform of IIDH1 associated with the tri-carboxylic acid cycle (TCA) that catalyzes the oxidative decarboxylation of isocitrate, yielding alpha-ketoglutarate and CO2 via NADP+ to NADPH conversion. Subsequent studies confirmed the recurrent IDH mutations in up to 70% of secondary gliomas and in 10% of AML cases. In addition, the somatic mutation of cancer-associated IDH1 is a point mutation resulting in various amino-acid substituents at Arginine132 (IDH1 R132), a key residue found in the enzyme's active site that when mutated, results in the loss-of-function in metabolizing isocitrate but confers a gain-of-function to produce the oncometabolite 2-hydroxyglutarate (2HG). This in effect defines IDH1 as an oncogene and provides an extraordinary opportunity to discover chemical probes against mutant IDH1 that may translate into much needed new therapies for glioma and AML patients.
# This assay aims to perform a synthetic-lethal screen for chemical probes specific for 2HG-producing tumor cells using matched paired cell lines (1) HT-1080-NT fibrosarcoma cell line that overproduces 2HG and (2) HT-1080-IDH1KD cell line which has IDH1 expression knocked-down. Desirable compounds are toxic to the NT fibrosarcoma cell line but not to the IDH1KD cell line. The data in this AID corresponds to the results of the qHTS against the HT-1080 IDH1KD cell line.
# [1] Dang L, Jin S, Su SM. IDH mutations in glioma and acute myeloid leukemia. Trends of Mol Med. 2010; 16(9): 387-97.
# [2] Dang L et al. Cancer-associated IDH1 mutations produce 2-hydroxyglutarate. Nature. 2010; 465(7300):966.
# Molecular Libraries Probe Production Centers Network [MLPCN]
# NIH Chemical Genomics Center [NCGC]
# Assay Submitter (PI): Lenny Dang Ph.D., Agios Pharmaceuticals
# Suspensions of trypsinized HT-1080-IDH1KD cells were dispensed into white, tissue culture-treated, solid 1536-well plates at 5uL/well (750 cells/well final concentration) in RPMI medium supplemented with 5% FBS. Plates were incubated at 37 degrees C for 2 hours, after which 23 nL of compounds or DMSO were delivered to each well using a pin tool. Plates were then incubated at 37 degrees C for an additional 48 hours. CellTiter-Glo viability reagent (Promega) was dispensed into wells (2.5uL/well) and incubated at room temperature for 10 minutes. The plates were measured on a PerkinElmer ViewLux plate reader for luminescent signal (clear filter, 1 sec exp.). DMSO-treated control wells and media-only (no cells) control wells were used to normalize %Activity of identified toxic compounds; DMSO-treated wells corresponded to 0%Activity (100% viability), while media-only controls were used to normalize 100%Activity (0% viability). To minimize variability between cell lines, both HT-1080-NT and HT-1080-IDH1KD lines were dispensed and treated with identical compound series in single batches.
# Concentration-response curves were fitted to the signals arising from the resulting luminescence. The concentration-effect curves were then classified based on curve quality (r2), response magnitude and degree of measured activity, and compounds were subsequently categorized based on their curve class.
# Potency means the concentration at half of the fitted maximal effect.
row,Structure (SMILES),Potency
1,CC(Nc1nc(C(F)(F)F)nc2ccccc12)c1cccs1 (stereo not given),16.4 µM (active)
2,COc1cc2ccc(C(C)=O)c(O)c2cc1OC,inactive
3,O=C(CN1CCCCCC1)N1c2ccccc2Sc2ccc(C(F)(F)F)cc21,11.2 µM (active)
4,COc1ccc(NC(=O)C2(C)Cc3c(-c4ccc(C(N)=O)cc4)ccnc3O2)cc1 (stereo not given),inactive
5,O=C1c2ccccc2C(=O)N1CCC#Cc1ccc2cc(C3(O)CCCCC3)oc(=O)c2c1,inactive
6,O=c1[nH]c(N2CCN(Cc3ccc4c(c3)OCO4)CC2)nc2c1CCCC2,inactive
7,CCC(CC)C(C(=O)NC1CCCC1)N1CCN(c2cc(C)nc3ccccc23)CC1 (stereo not given),inactive
8,CCC(=O)NCc1cc(-c2nn(C)c(=O)c3ccccc23)ccc1OC,inactive
9,O=C(Nc1nnc(-c2ccco2)o1)c1ccc(S(=O)(=O)N2CCOCC2)cc1,inactive
10,COCC(C)NC(=O)COc1nncc2ccccc12 (stereo not given),inactive
11,CCc1cccc(CC)c1N1C(=O)CC(Sc2ccccc2N)C1=O (stereo not given),inactive
12,Cc1ccc([C@H]2C[C@H](O)[C@@H](n3cc(COC(=O)c4ccccc4)nn3)CN2C(=O)C2CCCCC2)cc1,inactive
13,O=C(NCCCN1CCOCC1)c1cn(-c2ccccc2)nc1-c1ccc(F)cc1,inactive
14,CCOc1ccccc1N1CCN(C(=O)COc2ccc3c(C)cc(=O)oc3c2)CC1,inactive
15,Cc1ccc(C(=O)NNC(=O)c2cccs2)cc1,inactive
16,CCn1cc(CN2CCC(n3nccc3NC(=O)CCCc3ccccc3)CC2)c(C)n1,inactive
17,O=NN(CCCl)C(=O)NCCc1cccc[n+]1[O-],inactive
18,Oc1c(Cl)cc(Cl)cc1/C=N/c1ncn[nH]1,inactive
19,O=C(NCc1ccccc1)C(c1ccc(F)cc1)N1CCN(C(=O)C2CCCO2)CC1 (stereo not given),inactive
20,CCOc1ccc(C2C(C(=O)NC)=C(C)Nc3nc4ccccc4n32)cc1OC (stereo not given),inactive

row,Structure (SMILES),Potency
1,Cn1c(=O)[nH]c(=O)c2c1[nH]c(=S)n2Cc1ccccc1,inactive
2,COc1ccc(CN2CCC(C)(Oc3cccc(F)c3)C2)c2ccccc12 (stereo not given),inactive
3,O=C(NC1CCCC1)C1c2ccccc2OCC(=O)N1CC(F)(F)F (stereo not given),inactive
4,COc1ccc(/C=N/Nc2ccccc2C(=O)O)cc1,inactive
5,Fc1ccc(NC(=S)N2CCc3[nH]c4ccccc4c3C2)cc1,inactive
6,COc1ccc(-c2nnc(SC(=O)N3c4ccccc4Sc4ccccc43)o2)cc1,11.2 µM (active)
7,C=CCN1CCN(c2ccncc2S(=O)(=O)N2CCN(C)CC2)CC1,inactive
8,OC(COc1ccc(Br)cc1)CN1CCCC1 (stereo not given),inactive
9,COc1ccc(NC(=O)C2(C)Cc3c(-c4cccc(NC(C)=O)c4)ccnc3O2)cc1OC (stereo not given),14.6 µM (active)
10,CCN1/C(=C/c2ccc3ccc(C)cc3[n+]2CC)Sc2ccccc21,20.6 µM (active)
11,COc1ccc(CN(C)C(=O)CC(c2ccccc2)c2ccccc2)cc1,inactive
12,COc1ccc(CNC(=O)Cc2ccc(-c3ccccc3)cc2)cc1OC,14.6 µM (active)
13,C=CCC[C@H](CCCCC)OC(=O)/C=C/[C@H](O)[C@@H](O)C[C@@H](O)CC=C,inactive
14,COc1ccc(C(CCN(Cc2ccc(OC)c(OC)c2)C(=O)CCl)c2ccccc2)cc1 (stereo not given),16.4 µM (active)
15,CCOC(=O)C1C(C)C(C(C)(C)C)N(S(=O)(=O)c2ccc(C)cc2)C1c1ccccc1 (stereo not given),inactive
16,Cc1ccc([C@H]2C[C@H](O)[C@@H](n3cc(COC(=O)c4ccccc4)nn3)CN2CC2CCCCC2)cc1,inactive
17,Cc1cccc(CN2CCC(CNC(=O)Nc3ccc(F)c(Cl)c3)CC2)c1,14.6 µM (active)
18,O=C(COC(=O)c1cc[n+]([O-])cc1)Nc1ccc(Cl)c(C(F)(F)F)c1,inactive
19,CCOC(=O)[C@]12CCCC=C1N(CCC1=CCCCC1)C(=O)[C@H](CC(=O)N1CCSCC1)C2,inactive
20,Cc1ccc(S(=O)(=O)Nc2nc(N)n(-c3ccccc3)n2)cc1,inactive

row,Structure (SMILES),Potency
1,CC1=C(C)CC(C(=O)NNC(=O)c2ccccc2O)C(C(=O)O)C1 (stereo not given),inactive
2,COCCNC(=O)C1C(=O)Nc2ccccc2C(=O)N1c1ccc2c(c1)OCCO2 (stereo not given),inactive
3,CC(C)C[C@@H]1Cc2[nH][nH]c(=O)c2[C@H](CCc2ccccc2)O1,inactive
4,COc1ccc(/C=N/Nc2cc(N3CCOCC3)nc(C)n2)c(OC)c1,inactive
5,CC(=O)Nc1cc(-c2cccc(CO)c2)cn2c(-c3cccc(C(F)(F)F)c3)cnc12,inactive
6,C[C@@H]1CC2=C(C(=O)OC(C)(C)O2)[C@@H](C2CC2)O1,inactive
7,CC(C)C[C@H](NC(=O)Nc1cccc(C(F)(F)F)c1)C(=O)O,inactive
8,COc1ccc(CS(=O)/C(Cl)=C(/Cl)C(=O)Nc2ccc(OC)nc2)cc1 (stereo not given),18.4 µM (active)
9,Nc1nc2ncccn2c1-c1ccccc1,inactive
10,Cc1cccc(C=CC(=O)c2ccc(Cl)cc2)c1,inactive
11,Cc1cc(C)c(-c2c(O)c3ccccc3n(C)c2=O)c(C)c1,inactive
12,CCc1nc2c(OCC(N)=O)cccn2c1N(C)C(=O)c1ccc(OC)cc1,inactive
13,COc1ccc(NC(=O)C(=O)NCC(=O)Nc2cccc(C(F)(F)F)c2)cc1,inactive
14,COc1ccc(/C=N/Nc2ncnc3sc4c(c23)CCCC4)cc1O,20.6 µM (active)
15,O=C(Nc1ccc(N2CCOCC2)cc1)c1cccc2c(-c3ccc(F)c(F)c3)coc12,inactive
16,COc1ccc(S(=O)(=O)N(C)C)cc1NC(=O)COC(=O)c1n[nH]c2ccccc12,inactive
17,CCCS(=O)(=O)NC(=O)C1(C)CCN(C(=O)c2sccc2C)C1 (stereo not given),inactive
18,C/C(=N/NC(=O)CCc1ccccc1)c1ccco1,inactive
19,CN1OC[C@@H]2CN[C@H](c3ccc(-c4ccccc4)cc3)C[C@@H]21,inactive
20,COc1ccc(/C=N/NC(=O)c2ccccc2)cc1OS(=O)(=O)c1ccccc1,20.6 µM (active)
